Outcome and AC50 data for 3 compounds are collected here from PubChem BioAssay (EPA / NIEHS).

Read-out in test [1]: TIMP1, TIMP1 (gene 7076)
The experiment in a line: LTEA_HepaRG_TIMP1: Life Technologies and Expression Analysis (LTEA) Assay for TIMP1 using HepaRG (AID 2283534; active = hit-call score of the fitted dose curve at least 0.9, where 1 is the maximum; inactive = score below 0.9). Particulars: mRNA level, 48 h; actives raise or lower the signal. The gist of the method:
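Bidirectional change in TIMP1 transcript versus 0.5% DMSO, measured by TaqMan qRT-PCR with three housekeeping genes for normalization. HepaRG human liver cells dosed 48 h in duplicate, top concentration 100 uM with half-log dilutions.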

Read-out in test [2]: Tumor necrosis factor receptor 1 (TNFRSF1A), TNFRSF1A (gene 7132)
Nature of the test: LTEA_HepaRG_TNFRSF1A: Life Technologies and Expression Analysis (LTEA) Assay for Tumor necrosis factor receptor 1 (TNFRSF1A) using HepaRG (AID 2283535; active = hit-call score of the fitted dose curve at least 0.9, where 1 is the maximum; inactive = score below 0.9). The following applies: mRNA level, 48 h; actives raise or lower the signal. The gist of the method:
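mRNA measured by qRT-PCR (TaqMan, Fluidigm arrays) against ACTB/GAPDH/POLR2A housekeepers after 48 h chemical exposure of HepaRG cells. Top concentration 100 uM, half-log 8-point series, duplicates; vehicle 0.5% DMSO, both fit directions.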

Read-out in test [3]: Thyroid Hormone Responsive (THRSP), THRSP (gene 7069)
The experiment in a line: LTEA_HepaRG_THRSP: Life Technologies and Expression Analysis (LTEA) Assay for Thyroid Hormone Responsive (THRSP) using HepaRG (AID 2283536; active = hit-call score of the fitted dose curve at least 0.9, where 1 is the maximum; inactive = score below 0.9). Particulars: mRNA level, 48 h; actives raise or lower the signal. Put shortly:
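Differentiated human HepaRG cells were exposed in duplicate for 48 h in serum-free induction medium to eight concentrations (top 100 uM, half-log steps, 0.5% DMSO). Expression was quantified by TaqMan qRT-PCR, normalized to ACTB, GAPDH and POLR2A, with bidirectional fitting against DMSO.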

Read-out in test [4]: Cellular tumor antigen p53 (Homo sapiens) (UniProt P04637)
The experiment in a line: LTEA_HepaRG_TP53: Life Technologies and Expression Analysis (LTEA) Assay for Tumor Protein P53 (TP53) using HepaRG (AID 2283537; active = hit-call score of the fitted dose curve at least 0.9, where 1 is the maximum; inactive = score below 0.9). Particulars: mRNA level, 48 h; actives raise or lower the signal. Put shortly: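 Differentiated HepaRG cells in serum-free induction medium exposed 48 h in duplicate to 8 half-log concentrations, top 100 uM, 0.5% DMSO. TP53 mRNA by TaqMan qRT-PCR (Fluidigm), normalized to ACTB, GAPDH, POLR2A; fitted bidirectionally versus DMSO.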

Read-out in test [5]: UDP glucuronosyltransferase (UGT1A1), UGT1A1 (gene 54658)
Nature of the test: LTEA_HepaRG_UGT1A1: Life Technologies and Expression Analysis (LTEA) Assay for UDP glucuronosyltransferase (UGT1A1) using HepaRG (AID 2283538; active = hit-call score of the fitted dose curve at least 0.9, where 1 is the maximum; inactive = score below 0.9). Particulars: mRNA level, 48 h; actives raise or lower the signal. Put shortly:
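Differentiated human HepaRG cells in serum-free induction medium were exposed in duplicate for 48 h to eight half-log concentrations up to 100 uM in 0.5% DMSO. UGT1A1 mRNA was quantified by TaqMan qRT-PCR, normalized to ACTB, GAPDH and POLR2A, and fitted bidirectionally against DMSO.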

Read-out in test [6]: UDP glucuronosyltransferase (UGT1A6), UGT1A6 (gene 54578)
Nature of the test: LTEA_HepaRG_UGT1A6: Life Technologies and Expression Analysis (LTEA) Assay for UDP glucuronosyltransferase (UGT1A6) using HepaRG (AID 2283539; active = hit-call score of the fitted dose curve at least 0.9, where 1 is the maximum; inactive = score below 0.9). The following applies: mRNA level, 48 h; actives raise or lower the signal. The gist of the method: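 Expression was quantified by TaqMan qRT-PCR on Fluidigm arrays with ACTB/GAPDH/POLR2A normalization and bidirectional fitting against 0.5% DMSO. HepaRG cells (~100,000/well) were treated in duplicate for 48 h at eight half-log concentrations up to 100 uM in serum-free induction medium.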

Read-out in test [7]: X-box binding protein 1 (XBP1), XBP1 (gene 7494)
The experiment in a line: LTEA_HepaRG_XBP1: Life Technologies and Expression Analysis (LTEA) Assay for X-box binding protein 1 (XBP1) using HepaRG (AID 2283540; active = hit-call score of the fitted dose curve at least 0.9, where 1 is the maximum; inactive = score below 0.9). The following applies: mRNA level, 48 h; actives raise or lower the signal. The gist of the method: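 XBP1 transcript by qRT-PCR (housekeeping-normalized: ACTB, GAPDH, POLR2A) after 48 h chemical treatment of HepaRG cells, 8-point half-log series topping at 100 uM, vehicle 0.5% DMSO. Gain and loss of signal fitted relative to DMSO.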

A short description of test [8]: LTEA_HepaRG_LDH_cytotoxicity: Cytotoxicity Assessment in the Life Technologies and Expression Analysis (LTEA) Assay (AID 2283563). The gist of the method: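 LDH release into culture medium read after 48 h chemical treatment of HepaRG cells. Duplicate wells, eight-point half-log series topping at 100 uM, 0.5% DMSO vehicle and baseline.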
Test [9] in a line: ATG_XTT_Cytotoxicity: Cytotoxicity Assessment in the Attagene TRANS-FACTORIAL HepG2 Assay (AID 2283584).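 For AC50: cells exposed to compound for 24 h before reading; active means loss of viability signal versus DMSO baseline.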 The gist of the method:
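Viability endpoint from XTT after 24 h chemical exposure of reporter-transfected human HepG2 liver cells; signal loss fitted relative to DMSO negative control.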

Test [10] can be described thus: TOX21_p53_BLA_p2_viability: Viability Assessment in the Tox21 HCT-116 p53 Agonism Beta-lactamase Assay, Phase 2 (AID 2283591).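 Note: compound exposure lasted 16 h at 37 °C; actives lower the ATP signal meaning cytotoxicity.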 The gist of the method:
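HCT-116 p53-bla cells (4000/well) rested 5 h at 37C, then received compounds in DMSO (217-fold dilution) for 16 h at 37C, 5% CO2. After the CCF4 read, CellTiter-Glo was added; ATP luminescence was read after 30 min at room temperature.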

For test [11], the target named is Cellular tumor antigen p53 (Homo sapiens) (UniProt P04637). Nature of the test: TOX21_p53_BLA_p2_ratio: Tox21 HCT-116 p53 Agonism Beta-lactamase Assay, Ratio, Phase 2 (AID 2283592). Put shortly: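 Gain-of-signal p53 agonism was scored from the beta-lactamase FRET ratio (460/530 nm, 405 nm excitation) in HCT116 cells treated 16 h at 37C, 5% CO2, with DMSO serving as negative control and baseline.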
Sequence of Cellular tumor antigen p53 (Homo sapiens) (P04637 whole entry, looked up): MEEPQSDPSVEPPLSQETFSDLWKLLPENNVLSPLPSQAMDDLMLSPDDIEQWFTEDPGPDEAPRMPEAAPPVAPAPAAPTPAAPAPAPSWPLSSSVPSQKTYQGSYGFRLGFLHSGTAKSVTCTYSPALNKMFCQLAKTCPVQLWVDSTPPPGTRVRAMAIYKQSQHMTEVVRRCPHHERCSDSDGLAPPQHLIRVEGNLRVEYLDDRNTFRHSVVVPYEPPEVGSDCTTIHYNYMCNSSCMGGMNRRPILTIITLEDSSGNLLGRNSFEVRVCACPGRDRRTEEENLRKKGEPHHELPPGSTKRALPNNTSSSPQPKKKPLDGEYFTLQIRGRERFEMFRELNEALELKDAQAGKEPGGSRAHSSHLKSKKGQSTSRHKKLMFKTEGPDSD

Test [12] is described as follows: TOX21_p53_BLA_p3_viability: Viability Assessment in the Tox21 HCT-116 p53 Agonism Beta-lactamase Assay, Phase 3 (AID 2283593).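 Note: cells exposed to compound for 16 h before reading.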 Put shortly: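 HCT-116 cells (4000/well) rested 5 h at 37C, then got DMSO compounds by pin tool (217-fold dilution) for 16 h at 37C, 5% CO2. After the bla read, CellTiter-Glo was added and luminescence read at 30 min, room temperature.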

Test [13] deals with Cellular tumor antigen p53 (Homo sapiens) (UniProt P04637). The experiment in a line: TOX21_p53_BLA_p3_ratio: Tox21 HCT-116 p53 Agonism Beta-lactamase Assay, Ratio, Phase 3 (AID 2283596). The gist of the method:
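HCT116 p53-bla cells (4000/well) given compound in DMSO (217-fold dilution) after 5 h, incubated 16 h at 37C. CCF4-AM substrate 2 h at room temperature; 460/530 nm emission ratio, gain fitted against DMSO.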

Test [14] can be described thus: TOX21_p53_BLA_p4_viability: Viability Assessment in the Tox21 HCT-116 p53 Agonism Beta-lactamase Assay, Phase 4 (AID 2283597).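 Note: hits lower the luminescence signal meaning cytotoxicity.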 Put shortly: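 Following a 16 h exposure at 37C, the treated HCT116 wells were first read for the FRET ratio. They were then lysed with CellTiter-Glo, and ATP luminescence was recorded after 30 min at room temperature.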
The target in test [15] is Cellular tumor antigen p53 (Homo sapiens) (UniProt P04637). Nature of the test: TOX21_p53_BLA_p5_ratio: Tox21 HCT-116 p53 Agonism Beta-lactamase Assay, Ratio, Phase 5 (AID 2283599). The gist of the method:
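HCT-116 cells carrying a p53-inducible beta-lactamase reporter were seeded at 4000 cells/well and dosed after 5 h with compound in DMSO (217-fold dilution). After 16 h at 37C, CCF4-AM substrate was added for 2 h, and the 460/530 nm emission ratio was scored as gain-of-signal versus DMSO.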

Test [16] in a line: TOX21_p53_BLA_p5_viability: Viability Assessment in the Tox21 HCT-116 p53 Agonism Beta-lactamase Assay, Phase 5 (AID 2283600). The gist of the method:
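After the 460/530 nm beta-lactamase measurement, the wells received an ATP-detection luciferase reagent; signal was read 30 min later at RT. Compound treatment lasted 16 h on cells pre-incubated 5 h post-seeding.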

Test [17] concerns the target Cellular tumor antigen p53 (Homo sapiens) (UniProt P04637). The experiment in a line: TOX21_p53_BLA_p4_ratio: Tox21 HCT-116 p53 Agonism Beta-lactamase Assay, Ratio, Phase 4 (AID 2283601). Put shortly: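 HCT116 cells carrying an inducible beta-lactamase reporter were plated at 4000 cells/well, rested 5 h, then exposed to compounds in DMSO (217-fold dilution) for 16 h at 37C. CCF4-AM substrate was loaded 2 h at room temperature; 460/530 nm emission ratio scored gain-of-signal versus DMSO.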

Test [18] in a line: Tanguay_ZF_120hpf_MORT_legacy: (Legacy) Oregon State University Tanguay Lab 120 Hour Post-fertilization zebrafish Assay for Mortality (AID 2283633).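 For AC50: fitted as increase in binary mortality versus DMSO negative control.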 Put shortly:
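Static waterborne exposure from 6 to 120 hpf at 28C of single dechorionated wild-type (5D) embryos per well, 0.64% DMSO final. Death recorded present/absent by brightfield at 24 and 120 hpf.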

Test [19] is described as follows: Tanguay_ZF_120hpf_YSE_legacy: (Legacy) Oregon State University Tanguay Lab 120 Hour Post-fertilization zebrafish Assay for Yolk Sac Edema (AID 2283634).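 For AC50: actives raise the incidence of yolk sac edema above the DMSO baseline.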 Put shortly: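 Presence or absence of yolk sac edema was recorded at 120 hpf in surviving larvae. These were wild-type Tropical 5D embryos, chorion removed at 4 hpf, held in static exposure at 28C from 6 hpf with 0.64% DMSO vehicle.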

The nature of test [20]: Tanguay_ZF_120hpf_AXIS_legacy: (Legacy) Oregon State University Tanguay Lab 120 Hour Post-fertilization zebrafish Assay for Body Axis Malformation (AID 2283635).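 For AC50: potency for an increased fraction of larvae scored with body axis malformation.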 Put shortly:
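Binary scoring of axis defects at 120 hpf under brightfield, fitted positive versus DMSO. Tropical 5D embryos, chorion removed by pronase at 4 hpf, were singly exposed in sealed, dark plates at 28C from 6 hpf; DMSO 0.64% final.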

Several values for one entry are separate records, joined by “and”; a condition that tells them apart may be missing. Equal entries are not always repeated. Results filed as inconclusive are left out. Where a structure was tested more than once in an assay, its records may differ in their call. Activity calls are given as the source filed them. Rule for the calls, unless noted: active = hit-call score of the fitted dose curve at least 0.9, where 1 is the maximum; inconclusive = response in the unintended direction; inactive = score below 0.9.

For the compound `CC(C)(c1ccc(O)cc1)c1ccc(O)cc1`, the outcome in test [1], in [2], in test [3], in [4], in test [5] and in [6] was inactive. Further, the compound was called inactive in [7], in test [8], in test [9], in test [10], in test [11] and in [12]. Besides, the outcome in test [13], in test [14], in test [15], in [16], in [17] and in test [18] was inactive. The AC50 is 85.6 µM (active) in test [11]; 85.1 µM (active) in test [14]; 75.9 µM (active) in test [17]; 16.4 µM (active) in test [18]; 41.7 µM (active) and 25.2 µM (active) and 38.1 µM (active) in test [19]; 36.5 µM (active) and 64.9 µM (active) and 25.3 µM (active) in test [20].
Turning to `COCCO`, the compound was classed as inactive in test [1], in test [2], in [3], in [4], in [5] and in test [6]. Further, the outcome in test [7], in test [8], in test [9], in [11], in test [13] and in test [15] was inactive. The compound was classed as inactive in test [16], in [18] and in test [20].
`CC(C)CCCCCCc1ccc(O)cc1`: the compound was called inactive in test [1], in test [2], in [3], in test [4], in test [5] and in test [6]. For the same compound, the outcome in [7], in [8], in test [10], in test [11], in test [12] and in test [13] was inactive. The call in test [14], in [15], in test [16], in [17], in [18] and in test [19] was inactive. The compound was called inactive in test [20]. In addition, the AC50 in [9] was 50 µM (active) [middle of 4 runs]; in test [12], 66.6 µM (active) and 71.5 µM (active); in test [13], 71.2 µM (active); in test [14], 25.6 µM (active) and 34.7 µM (active); in test [15] it was 39.9 µM (active); in test [16], 37.2 µM (active). Also, in [17], the AC50 is 46.2 µM (active) and 41.7 µM (active).

By AC50 is commonly meant the concentration at which the activity in the assay is half-maximal.
